# Measurements from the supplement of paper PMC10127200.
# Where a name gives a salt, the structure may show the parent alone.
# How the values were obtained:
# Assay in all cases: Euclidean distance of Cell Painting phenotypic profile (signed KS, 77 features) to DMSO centroid (dimensionless distance); 5 or 10 uM (library dependent); higher = stronger phenotypic change vs DMSO (phenoactivity)
# Conditions in all cases: 48 h
# 786-O = system: 786-O
# In short: (§1)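 Stained cells were imaged confocally at 20X with 9 fields per well, after 48 h of exposure to library compounds at 10 or 5 uM (set by library; 0.1% DMSO final). The cells were five cancer lines and a healthy fibroblast line. From the images, Harmony extracted 77 features, each expressed as a signed Kolmogorov-Smirnov statistic relative to same-plate vehicle wells. Phenoactivity is measured as Euclidean distance to the median vehicle profile, using plate-position-corrected, correlation-weighted profiles averaged across replicates at the top dose.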
# A549 = system: A549
# In short: as §1
# DU145 = system: DU145
# In short: as §1
# FB = system: FB
# In short: as §1
# HEPG2 = system: HEPG2
# In short: as §1
# OVCAR4 = system: OVCAR4
# In short: as §1
SMILES,Euclidean distance (786-O),Euclidean distance (A549),Euclidean distance (DU145),Euclidean distance (FB),Euclidean distance (HEPG2),Euclidean distance (OVCAR4)
CC(C)(CO)[C@@H](O)C(=O)NCCC(=O)O [D-Pantothenic acid],1.36,0.696,0.734,1.08,0.485,1.11
N#C/C(=C\c1ccc(O)c(O)c1)C(=O)NCc1ccccc1 [AG-490 (Tyrphostin B42)],1.55,1.52,1.17,1.34,0.804,0.729
CCOc1cc(N)c([N+](=O)[O-])cc1C(=O)NC1CCN(CC2CC=CCC2)CC1 (configuration not stated) [Cinitapride Hydrogen Tartrate],1.33,1.05,1.38,1.21,0.924,1.57
CCCS(=O)(=O)Nc1ccc(F)c(C(=O)c2c[nH]c3ncc(-c4ccc(Cl)cc4)cc23)c1F [Vemurafenib (PLX4032. RG7204)],1.14,1.53,1.68,1.23,2.32,1.06
COc1ccc2[nH]c([S+]([O-])Cc3ncc(C)c(OC)c3C)nc2c1 (configuration not stated) [Omeprazole],3.37,2.83,3.32,3.97,4.04,2.98
C=CC[N+]1([C@H]2C[C@H]3[C@@H]4CC[C@H]5C[C@H](O)[C@@H](N6CCOCC6)C[C@]5(C)[C@H]4CC[C@]3(C)[C@H]2OC(C)=O)CCCC1 [Rocuronium Bromide],1.59,1.12,1.92,1.08,0.685,1.25
COC(=O)N1CCN(Cc2cccc(NC(=O)Nc3ccc(C)nc3)c2F)CC1,1.27,1.17,0.538,0.851,0.768,1.28
CCCOc1ccc2[nH]c(NC(=O)OC)nc2c1 [Oxibendazole],2.66,2.7,3.08,2.55,1.73,2.58
CN1CCN2c3ccccc3Cc3ccccc3C2C1 (configuration not stated) [Mianserin HCl],2.29,2.41,0.876,2.86,1.34,2.29
CC(=O)Oc1ccccc1C(=O)O [Aspirin],0.701,0.531,0.625,0.734,0.608,0.816
Cc1ccc(S(=O)(=O)NC(=O)NN2CC3CCCC3C2)cc1 (configuration not stated) [Gliclazide],1.36,0.771,1.24,1.14,1.07,1.65
COc1cc(C(C)=O)ccc1OCCCN1CCC(c2noc3cc(F)ccc23)CC1 [Iloperidone],1.83,1.43,0.93,1.43,0.503,1.87
CCOC(=O)[C@H](CCc1ccccc1)N[C@@H](C)C(=O)N1Cc2ccccc2C[C@H]1C(=O)O [Quinapril HCl],1.41,1.16,0.942,1.09,0.483,1.04
CC1(C)S[C@@H]2[C@H](NC(=O)Cc3ccccc3)C(=O)N2[C@H]1C(=O)O [Benzylpenicillin potassium],1.15,0.89,1.18,0.93,0.711,1.48
Cc1nc(C)c(Cl)c(O)c1Cl [Clopidol],0.853,1.1,0.432,1.15,0.83,1.61
N#C/C(=C(/N)Sc1ccc(N)cc1)c1ccccc1C(F)(F)F,0.949,1.46,0.889,1.1,1.41,0.988
O=c1ncn2nc(Sc3ccc(F)cc3F)ccc2c1-c1c(Cl)cccc1Cl,1.78,0.873,1.38,1.63,1.25,1.55
O=c1c(O)c(-c2cc(O)c(O)c(O)c2)oc2cc(O)cc(O)c12 [Myricetin],0.872,2.24,2.15,1.76,1.1,2.1
CCOc1nc2cccc(C(=O)OC(C)OC(=O)OC3CCCCC3)c2n1Cc1ccc(-c2ccccc2-c2nn[nH]n2)cc1 (configuration not stated) [Candesartan Cilexetil],1.1,0.605,1.35,0.788,1.82,1.29
O=C(O)Cc1cc(I)c(Oc2ccc(O)c(I)c2)c(I)c1 [Tiratricol],0.855,0.554,0.644,0.597,0.536,0.847
CC(C(=O)O)c1ccc2c(c1)CC(=O)c1ccccc1S2 (configuration not stated) [Zaltoprofen],1.08,1.02,1.23,0.873,0.423,1.24
O=C1Nc2ccccc2C1=O [Isatin],0.739,1.21,1.26,1.29,1.03,1.39
CCN1C(=O)NC(c2ccccc2)C1=O (configuration not stated) [Ethotoin],0.868,0.725,0.615,0.863,0.528,1.28
CN(C)CC(=O)Nc1ccc2[nH]c(=O)c3ccccc3c2c1,1.25,1.08,0.921,1.3,1.34,1.07

SMILES,Euclidean distance (786-O),Euclidean distance (A549),Euclidean distance (DU145),Euclidean distance (FB),Euclidean distance (HEPG2),Euclidean distance (OVCAR4)
C[C@@H](OC[C@@]1(c2ccccc2)CC[C@]2(CCC(=O)N2)CN1)c1cc(C(F)(F)F)cc(C(F)(F)F)c1 [Rolapitant],1.23,1.85,1.34,1.17,1.3,1.41
C[C@]12CC[C@@H]3c4ccc(O)cc4C[C@@H](CCCCCCCCC[S+]([O-])CCCC(F)(F)C(F)(F)F)[C@H]3[C@@H]1CC[C@@H]2O (some centres not stated) [Fulvestrant],1.83,1.67,0.894,1.18,0.76,1.56
CCCCOC(=O)c1ccccc1Nc1cccc(C(F)(F)F)c1 [Ufenamate],1.52,0.505,1.4,1.25,0.931,1.83
CN(C)c1nc(N(C)C)nc(N(C)C)n1 [Altretamine],1.11,0.902,0.807,1.32,0.597,0.929
Nc1cc(C(Cl)=C(Cl)Cl)c(S(N)(=O)=O)cc1S(N)(=O)=O [Clorsulon],1.15,0.636,0.797,0.676,0.743,1.18
Cn1c(Cn2ccc(C(F)(F)F)c(Oc3cc(Cl)cc(C#N)c3)c2=O)n[nH]c1=O [Doravirine (MK-1439)],1.23,0.8,1.11,1.13,0.593,0.914
O=C(NCc1ccncc1)C12CC3CC(C1)CC(c1ccc(Cl)cc1)(C3)C2,1.47,1.24,1.1,0.743,0.955,0.981
COc1cc(CNC(=O)CCCCC=CC(C)C)ccc1O [Capsaicin(Vanilloid)],1.06,1.47,1.35,0.876,0.778,1.44
Nc1cccc2c1C(=O)N(C1CCC(=O)NC1=O)C2=O (configuration not stated) [Pomalidomide],0.929,0.804,0.704,1.06,0.312,0.886
CCn1c(-c2nonc2N)nc2c(C#CC(C)(C)O)ncc(OC[C@H]3CCCNC3)c21,3.05,2.49,1.16,2,1.95,2.14
OC1CN(CCCOCCc2ccc3sccc3c2)C1 [Edonerpic maleate],0.947,0.582,0.87,1.18,0.525,0.97
CNCC[C@H](Oc1cccc2ccccc12)c1cccs1 [Duloxetine HCl],1.15,1.43,1.55,1.48,2.34,1.46
O=C(CSc1nc2c(c(=O)n1-c1ccccc1)SCC2)Nc1ccc(-c2ccccc2)cn1,1.36,1.81,1.11,0.832,1.42,0.588
Oc1ccc([C@H]2COc3cc(O)ccc3C2)cc1 (racemic),1.39,0.796,1.27,0.952,0.464,0.928
C[n+]1c2ccccc2nc2ccccc21 [Phenazine methosulfate],5.13,2.82,4.95,4.99,3.66,2.78
COc1cc(/C=C/C(=O)N2CCN(CC(=O)N3CCCC3)CC2)cc(OC)c1OC [Cinepazide maleate],1.21,0.96,1.04,1.16,0.337,1.41
"Oc1cc(O)c2c(c1)OC(c1ccc(O)c(O)c1)C(O)C2 (single isomer, unassigned; (+)) [(+)-Catechin]",0.785,0.904,0.506,0.842,0.247,0.849
Oc1nc(-c2ccc(C(F)(F)F)cc2)nc2c1CSCC2,0.915,1.5,1.11,0.913,0.766,1.15
Cc1cccc(C)c1OCC(C)N (configuration not stated) [Mexiletine HCl],0.988,0.742,0.639,1.07,0.966,0.836
CCCCCCCCCCCC(=O)O [Lauric Acid],1.1,0.784,1.21,1.34,0.884,0.985
CNC(=O)c1cccc(-c2ccc3c(N4CCOC[C@@H]4C)nc(N4CCOC[C@@H]4C)nc3n2)c1,4,3.14,2.52,4.98,4.09,4.15
OC(CNCC(O)C1CCc2cc(F)ccc2O1)C1CCc2cc(F)ccc2O1 (configuration not stated) [Nebivolol],1.39,1.67,0.832,1.65,2.26,1.58
COc1ccc(CN2C3CC2CN(c2ccc(-c4cc(OCC(C)(C)O)cn5ncc(C#N)c45)cn2)C3)cn1 [Selpercatinib (LOXO-292. ARRY-192)],0.919,2.72,0.961,1.56,0.545,1.15
